Assay [1] can be described thus: qHTS for differential inhibitors of proliferation of Plasmodium falciparum line D10 (AID 1877).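 Note: parasites grown with compound for 72 h before DNA staining; plate controls were vehicle wells for no effect and reference inhibitor wells for full effect.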 A general note: In qHTS, concentration-response curves come from the screen itself.
A short description of assay [2]: qHTS for differential inhibitors of proliferation of Plasmodium falciparum line Dd2 (AID 1882).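 Note: series mostly up to about 29 µM; plate controls were DMSO vehicle for no effect and 0.29 µM artemisinin for full effect; nearly all actives have a fitted effect of over 65% in size.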 Conditions: Potency: Plasmodium falciparum Dd2 proliferation inhibition. The method in brief: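 Dd2-infected erythrocytes (0.3% parasitemia, 2.5% hematocrit final) incubated with compound 72 h at 37 C, 5% CO2; lysed with saponin/Triton buffer containing SYBR Green I, incubated overnight in the dark, then read by fluorescence (485/535 nm). Normalized to 0.29 uM artemisinin and DMSO.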

A short description of assay [3]: qHTS for differential inhibitors of proliferation of Plasmodium falciparum line W2 (AID 1883).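 Note: potency is the fitted concentration of half-maximal effect; parasites grown with compound for 72 h before lysis and staining.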 Particulars: Potency: Plasmodium falciparum W2 proliferation inhibition.
The nature of assay [4]: qHTS for differential inhibitors of proliferation of Plasmodium falciparum line HB3 (AID 1886).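 Note: parasites grown with compound for 72 h before SYBR Green readout; plate controls were vehicle for no effect and reference inhibitor for full effect.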 Conditions: Potency: Plasmodium falciparum HB3 proliferation inhibition.
Assay [5] has as its target Ferritin light chain (Equus caballus) (UniProt P02791). Put plainly: qHTS Validation Assay for Identification of Novel General Anesthetics (AID 2323). Note: series mostly up to about 77 µM; % is set by controls: 0 for no effect and ±100 for the full control effect. In a few lines:
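Horse-spleen apoferritin (10 uM) in PBS with 50% saturated 1-aminoanthracene; compounds pin-transferred, 10 min at room temperature. Fluorescence read at 380/535 nm, normalized to free 1-AMA and 1-AMA/apoferritin values; four-parameter Hill fit.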

Assay [6] has as its target ATP-dependent DNA helicase Q1 (Homo sapiens) (UniProt P46063). Put plainly: qHTS Validation Assay for Inhibitors of RecQ-Like Dna Helicase 1 (RECQ1) (AID 2353).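 Note: plate controls were DMSO vehicle for no effect and enzyme-free control for full effect.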 In a few lines:
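50 nM RECQ1T1 preincubated 15 min with compound in Tris pH 8.0 buffer with MgCl2, DTT, Tween-20 and 2.5 ug/ml poly(dI-dC); started with 200 nM TAMRA/BHQ-2 forked duplex and 2 mM ATP. Unwinding read as fluorescence (525/598 nm), two reads 2 h apart.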

Assay [7] concerns the target RecQ-like DNA helicase BLM (Homo sapiens) (UniProt P54132). Put plainly: qHTS Validation Assay for Inhibitors of Bloom's syndrome helicase (BLM) (AID 2364).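 Note: plate controls were DMSO vehicle for no effect and enzyme-free control for full effect.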 In a few lines: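 50 nM BLM preincubated 15 min at room temperature with compound in pH 8.0 Tris buffer containing 2.5 ug/ml poly(dI-dC); started with 200 nM TAMRA/BHQ-2 forked duplex and 2 mM ATP (final). Unwinding read as TAMRA fluorescence increase, two reads 2 h apart.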

The nature of assay [8]: Validation screen for small molecules that induce DNA re-replication in MCF 10A normal breast cells (AID 463097). Note: 0% is about no effect; nearly all actives have a fitted effect of over 60% in size. In a few lines: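 MCF 10A cells exposed to compound 48 hr at 37 C, 5% CO2, then Hoechst-stained 40 min. Laser-scanning imaging of nuclear DNA content (405 nm ex, 500-530 nm em); re-replication scored as rise in nuclei with elevated fluorescence intensity.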
Assay [9] is described as follows: Quantitative high throughput screen for delayed death inhibitors of the malarial parasite plastid, 96 hour incubation (AID 488745).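 Note: luciferase-expressing P. falciparum in erythrocytes at 2% hematocrit and 0.1% parasitemia; series mostly up to about 29 µM; % is set by controls: 0 for no effect and ±100 for the full control effect; nearly all actives have a fitted effect of over 70% in size.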 The method in brief:
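Infected erythrocytes were added to compound in Albumax-supplemented RPMI 1640 at 0.1% parasitemia and 2% hematocrit (final), incubated 96 h at 37 C under 5% CO2, then luciferase reagent was added and luminescence measured.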

The nature of assay [10]: Quantitative high throughput screen for delayed death inhibitors of the malarial parasite plastid, 48 hour incubation (AID 488752). Note: % is set by controls: 0 for no effect and ±100 for the full control effect; nearly all actives have a fitted effect of over 65% in size. In a few lines: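 Readout is firefly luciferase luminescence from a reporter integrated into the parasite genome, with lower signal taken as inhibited growth. Infected red cells (0.1% parasitemia, 2% hematocrit final) are cultured with compound for one 48 h cycle at 37 C.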

The target of assay [11] is M-phase phosphoprotein 8 (Homo sapiens) (UniProt Q99549). Put plainly: qHTS Validation Assay for Inhibitors for MPP8 Chromodomain Interactions with Methylated Histone Tails (AID 488949). Note: top concentration of the series differs between compounds; % is set by controls: 0 for no effect and ±100 for the full control effect; nearly all actives have a fitted effect of over 55% in size. In a few lines: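 MPP8 (50 nM) was pre-bound to 50 nM biotinylated H3(1-18)K9me3 peptide in PBS pH 7.4 with 0.01% Tween-20. Compounds were then added for 30 min at room temperature, and complex disruption was read by AlphaScreen with streptavidin donor and nickel-chelate acceptor beads.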

The target of assay [12] is Transient receptor potential cation channel subfamily V member 1 (Homo sapiens) (UniProt Q8NER1). As to the kind of experiment: HTS Assay for Compounds that Act as Enhancers of the Vanilloid Receptor 1 (AID 488979). Note: 0% is about no effect. The method in brief:
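TRPV1 cells loaded with Fluo-8 calcium dye; compound added and Ca2+ signal (ex 480/em 520 nm) followed 3 min, then capsaicin at EC20 added and read 2 more min to detect enhancement.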

For assay [13], the target named is Thyrotropin receptor (Homo sapiens) (UniProt P16473). Put plainly: qHTS Assay for Antagonists of the Thyroid Stimulating Hormone Receptor (AID 488980). Note: series mostly up to about 58 µM; 0% is about no effect. In a few lines:
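TSHR-transfected HEK293 cells (2000/well) in HEPES-buffered HBSS with 70 uM RO 20-1724 were stimulated with 4 nM TSH (EC80, final) in the presence of compound. cAMP was measured by HTRF competition after lysis and 30 min at RT.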

Assay [14] addresses Thyrotropin-releasing hormone receptor (Homo sapiens) (UniProt P34981). As to the kind of experiment: qHTS for Small Molecule Agonists and Allosteric Enhancers of Human TRH Receptor: Validation Screen for Agonists (AID 493127;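 active = calcium activation more than 3 SD above the typical response in the agonist read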;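 note: intracellular calcium rise by fluo-8 fluorescence before TRH EC20 addition; 0% is about no effect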). Particulars: TRH receptor agonist cell assay; at 2 µM; stronger effect = higher value. In a few lines:
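Cells 2000/well, 10% FCS, 18 h 33.5C/5% CO2 → fluo-8 Ca dye, RT 30 min–1.5 h → FDSS baseline 10 × 1 s → compound added → 230 cycles (1 s/cycle) agonist mode. TRH controls.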

Assay [15] has as its target Galactokinase (Homo sapiens) (UniProt P51570). Put plainly: qHTS Validation Assay for Inhibitors of Human Galactokinase (GALK) (AID 493189). Note: 0% is about no effect. In a few lines: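 GALK (5 nM) with 35 uM ATP and 100 uM galactose in HEPES pH 8.0 with MgCl2, NaCl, DTT and BSA. Reaction ran 1 h at room temperature. Residual ATP read by Kinase-Glo Plus luminescence.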
Assay [16] can be described thus: Validation screen for small molecules that induce DNA re-replication in SW480 colon adenocarcinoma cells (AID 504364). Note: 0% is about no effect. The method in brief: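 250 cells/well; compound pinned in; 48 hr, 37 C, 5% CO2; Hoechst added, 40 min; nuclear fluorescence imaged, 405 ex / 500-530 em; re-replication scored as increase in high-intensity nuclei.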
Assay [17] deals with DNA dC->dU-editing enzyme APOBEC-3G (Homo sapiens) (UniProt Q9HC16). Put plainly: qHTS for inhibitors of Vif-A3G interactions: Validation (AID 588379). Note: 0% is about no effect. The method in brief:
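HeLa cells stably expressing Vif and A3G-eYFP, 700 cells/well, incubated overnight at 37 deg C, then exposed to compound overnight at 37 deg C. Inhibition of Vif-mediated degradation read as increased yellow fluorescence (Ex 488/Em 500-530) by laser-scanning cytometry.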

Assay [18] relates to Zika virus NS2B-NS3 protease. Put plainly: Primary screen GU AMC qHTS for Zika virus inhibitors (AID 1347154).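 Note: 0% = no-inhibitor control and -100% = no-enzyme control; nearly all actives have a fitted effect of over 70% in size.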 The method in brief: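 Unlinked Zika NS2B hydrophilic domain–NS3 protease complex at 25 nM in 10 mM Tris-HCl pH 8.0, 0.01% Tween 20, with an AMC peptide substrate. Fluorescence change (340/450 nm) over 15 min at room temperature, normalized to controls, fitted to 4-parameter Hill.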

Assay [19] can be described thus: Primary qHTS for small molecule stabilizers of the endoplasmic reticulum resident proteome: Secreted ER Calcium Modulated Protein (SERCaMP) assay (AID 1508630). Note: % is set by controls: 0 for no effect and ±100 for the full control effect. The method in brief: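 GLuc-SERCaMP-expressing SH-SY5Y cells, pretreated 16 h with compound, are challenged with thapsigargin to empty ER calcium stores; after 4 h, coelenterazine is added directly to the medium and luminescence is imaged.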

A number with no mark means an inactive call. Records with an inconclusive call do not appear. Activity calls are given as the source filed them. Unless noted, calls come from the whole dose curve; as a rule, active = well fitted curve in the direction sought with a large enough effect; inconclusive = small, poorly fitted or top-dose-only effect, or another doubt; inactive = no such curve, though single readings can be large; an effect the other way counts as inactive or inconclusive.

Chain of DNA dC->dU-editing enzyme APOBEC-3G (Homo sapiens) (Q9HC16 whole entry, looked up): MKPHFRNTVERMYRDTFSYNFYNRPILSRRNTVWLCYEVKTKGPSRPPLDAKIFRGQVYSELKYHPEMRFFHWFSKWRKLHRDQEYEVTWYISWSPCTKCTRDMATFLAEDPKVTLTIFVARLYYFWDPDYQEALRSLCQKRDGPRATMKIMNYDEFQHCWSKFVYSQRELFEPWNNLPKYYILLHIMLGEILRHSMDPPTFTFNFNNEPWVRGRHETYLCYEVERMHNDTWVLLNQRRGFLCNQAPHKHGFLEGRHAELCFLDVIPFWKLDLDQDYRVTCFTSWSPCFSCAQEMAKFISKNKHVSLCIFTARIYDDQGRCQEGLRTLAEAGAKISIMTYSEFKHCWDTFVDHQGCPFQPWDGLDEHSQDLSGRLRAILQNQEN
Chain of ATP-dependent DNA helicase Q1 (Homo sapiens) (P46063 whole entry, looked up): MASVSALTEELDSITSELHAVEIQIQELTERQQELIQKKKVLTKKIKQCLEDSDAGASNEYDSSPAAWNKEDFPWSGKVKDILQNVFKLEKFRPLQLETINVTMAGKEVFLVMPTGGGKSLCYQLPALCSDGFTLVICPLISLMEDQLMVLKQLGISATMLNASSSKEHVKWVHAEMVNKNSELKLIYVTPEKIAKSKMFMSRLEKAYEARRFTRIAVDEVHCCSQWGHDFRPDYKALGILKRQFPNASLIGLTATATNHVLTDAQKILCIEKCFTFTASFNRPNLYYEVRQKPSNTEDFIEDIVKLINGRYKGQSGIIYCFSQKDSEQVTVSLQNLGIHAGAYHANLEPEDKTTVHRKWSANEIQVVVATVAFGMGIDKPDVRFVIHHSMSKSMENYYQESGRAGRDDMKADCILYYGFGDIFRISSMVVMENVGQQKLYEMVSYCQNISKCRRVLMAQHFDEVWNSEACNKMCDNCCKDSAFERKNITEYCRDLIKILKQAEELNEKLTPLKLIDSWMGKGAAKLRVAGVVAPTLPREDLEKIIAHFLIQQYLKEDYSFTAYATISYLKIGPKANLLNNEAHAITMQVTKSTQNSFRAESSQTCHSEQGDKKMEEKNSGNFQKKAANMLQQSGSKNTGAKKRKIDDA
Chain of Transient receptor potential cation channel subfamily V member 1 (Homo sapiens) (Q8NER1 whole entry, looked up): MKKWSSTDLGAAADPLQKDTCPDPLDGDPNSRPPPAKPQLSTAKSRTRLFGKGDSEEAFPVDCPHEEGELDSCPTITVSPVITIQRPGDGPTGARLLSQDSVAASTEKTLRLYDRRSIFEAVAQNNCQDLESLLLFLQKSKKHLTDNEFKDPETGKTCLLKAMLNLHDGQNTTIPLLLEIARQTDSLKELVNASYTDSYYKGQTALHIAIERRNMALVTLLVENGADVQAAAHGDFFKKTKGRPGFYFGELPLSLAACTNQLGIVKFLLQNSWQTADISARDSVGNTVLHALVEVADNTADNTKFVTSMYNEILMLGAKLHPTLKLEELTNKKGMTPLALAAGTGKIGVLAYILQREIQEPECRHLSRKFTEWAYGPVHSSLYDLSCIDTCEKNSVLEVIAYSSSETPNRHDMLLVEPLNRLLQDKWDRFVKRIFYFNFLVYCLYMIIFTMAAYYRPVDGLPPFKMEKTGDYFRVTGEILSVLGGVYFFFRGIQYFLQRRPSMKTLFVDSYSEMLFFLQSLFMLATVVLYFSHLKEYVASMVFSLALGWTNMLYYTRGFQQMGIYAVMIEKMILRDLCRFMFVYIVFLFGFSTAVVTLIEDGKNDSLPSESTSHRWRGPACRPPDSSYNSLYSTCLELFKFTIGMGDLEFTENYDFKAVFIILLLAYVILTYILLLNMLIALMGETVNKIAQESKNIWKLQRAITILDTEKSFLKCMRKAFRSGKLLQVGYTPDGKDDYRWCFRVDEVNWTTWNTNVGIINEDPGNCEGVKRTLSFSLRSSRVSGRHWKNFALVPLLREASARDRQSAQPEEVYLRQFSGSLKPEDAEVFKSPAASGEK
Chain of Thyrotropin receptor (Homo sapiens) (P16473 whole entry, looked up): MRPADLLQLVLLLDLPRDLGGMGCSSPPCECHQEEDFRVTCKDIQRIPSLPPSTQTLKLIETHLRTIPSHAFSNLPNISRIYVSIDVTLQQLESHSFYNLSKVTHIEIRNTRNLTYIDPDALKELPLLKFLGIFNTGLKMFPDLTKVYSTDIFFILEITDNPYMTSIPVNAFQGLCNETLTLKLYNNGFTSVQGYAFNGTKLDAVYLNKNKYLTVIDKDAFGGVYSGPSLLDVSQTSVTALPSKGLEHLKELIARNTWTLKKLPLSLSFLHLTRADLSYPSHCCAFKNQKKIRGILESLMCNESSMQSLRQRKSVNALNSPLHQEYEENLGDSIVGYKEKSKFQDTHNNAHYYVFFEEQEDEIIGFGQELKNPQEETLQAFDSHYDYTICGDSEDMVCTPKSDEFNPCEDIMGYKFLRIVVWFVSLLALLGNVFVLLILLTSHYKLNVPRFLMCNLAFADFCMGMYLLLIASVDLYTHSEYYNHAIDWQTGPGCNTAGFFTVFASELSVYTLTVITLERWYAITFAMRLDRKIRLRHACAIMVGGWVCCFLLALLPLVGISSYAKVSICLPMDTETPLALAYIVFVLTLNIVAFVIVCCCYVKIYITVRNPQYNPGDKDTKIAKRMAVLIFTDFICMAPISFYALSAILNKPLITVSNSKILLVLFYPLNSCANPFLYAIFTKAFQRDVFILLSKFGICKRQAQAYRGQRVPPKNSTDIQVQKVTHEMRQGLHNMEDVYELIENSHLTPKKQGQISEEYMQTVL
Chain of Thyrotropin-releasing hormone receptor (Homo sapiens) (P34981 whole entry, looked up): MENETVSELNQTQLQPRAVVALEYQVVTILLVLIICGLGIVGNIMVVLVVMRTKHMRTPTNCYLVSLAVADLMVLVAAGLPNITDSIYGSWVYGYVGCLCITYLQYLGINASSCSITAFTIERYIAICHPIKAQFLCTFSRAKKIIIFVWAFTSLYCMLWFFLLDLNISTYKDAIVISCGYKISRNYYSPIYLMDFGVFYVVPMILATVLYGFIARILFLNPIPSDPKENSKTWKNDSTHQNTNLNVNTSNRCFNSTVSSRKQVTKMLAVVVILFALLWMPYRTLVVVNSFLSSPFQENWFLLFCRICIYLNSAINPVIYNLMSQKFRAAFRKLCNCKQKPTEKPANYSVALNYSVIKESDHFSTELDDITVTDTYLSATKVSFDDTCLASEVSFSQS
Chain of Galactokinase (Homo sapiens) (P51570 whole entry, looked up): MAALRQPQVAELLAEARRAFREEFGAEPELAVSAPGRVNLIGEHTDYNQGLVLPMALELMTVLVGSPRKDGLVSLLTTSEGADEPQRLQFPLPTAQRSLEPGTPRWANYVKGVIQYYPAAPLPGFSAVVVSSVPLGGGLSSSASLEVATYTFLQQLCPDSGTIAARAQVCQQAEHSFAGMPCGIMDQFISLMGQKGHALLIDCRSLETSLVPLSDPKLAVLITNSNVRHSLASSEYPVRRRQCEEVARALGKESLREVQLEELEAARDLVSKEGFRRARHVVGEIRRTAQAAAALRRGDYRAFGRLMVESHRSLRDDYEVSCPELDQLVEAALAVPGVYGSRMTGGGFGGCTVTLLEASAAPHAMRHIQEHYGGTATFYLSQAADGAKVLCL
Chain of Ferritin light chain (Equus caballus) (P02791 2-175 limits assumed): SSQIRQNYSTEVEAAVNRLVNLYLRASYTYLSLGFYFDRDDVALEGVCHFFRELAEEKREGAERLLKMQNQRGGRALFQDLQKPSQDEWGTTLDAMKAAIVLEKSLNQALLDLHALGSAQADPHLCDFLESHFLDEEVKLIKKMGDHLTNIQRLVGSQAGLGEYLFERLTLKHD
Chain of RecQ-like DNA helicase BLM (Homo sapiens) (P54132 whole entry, looked up): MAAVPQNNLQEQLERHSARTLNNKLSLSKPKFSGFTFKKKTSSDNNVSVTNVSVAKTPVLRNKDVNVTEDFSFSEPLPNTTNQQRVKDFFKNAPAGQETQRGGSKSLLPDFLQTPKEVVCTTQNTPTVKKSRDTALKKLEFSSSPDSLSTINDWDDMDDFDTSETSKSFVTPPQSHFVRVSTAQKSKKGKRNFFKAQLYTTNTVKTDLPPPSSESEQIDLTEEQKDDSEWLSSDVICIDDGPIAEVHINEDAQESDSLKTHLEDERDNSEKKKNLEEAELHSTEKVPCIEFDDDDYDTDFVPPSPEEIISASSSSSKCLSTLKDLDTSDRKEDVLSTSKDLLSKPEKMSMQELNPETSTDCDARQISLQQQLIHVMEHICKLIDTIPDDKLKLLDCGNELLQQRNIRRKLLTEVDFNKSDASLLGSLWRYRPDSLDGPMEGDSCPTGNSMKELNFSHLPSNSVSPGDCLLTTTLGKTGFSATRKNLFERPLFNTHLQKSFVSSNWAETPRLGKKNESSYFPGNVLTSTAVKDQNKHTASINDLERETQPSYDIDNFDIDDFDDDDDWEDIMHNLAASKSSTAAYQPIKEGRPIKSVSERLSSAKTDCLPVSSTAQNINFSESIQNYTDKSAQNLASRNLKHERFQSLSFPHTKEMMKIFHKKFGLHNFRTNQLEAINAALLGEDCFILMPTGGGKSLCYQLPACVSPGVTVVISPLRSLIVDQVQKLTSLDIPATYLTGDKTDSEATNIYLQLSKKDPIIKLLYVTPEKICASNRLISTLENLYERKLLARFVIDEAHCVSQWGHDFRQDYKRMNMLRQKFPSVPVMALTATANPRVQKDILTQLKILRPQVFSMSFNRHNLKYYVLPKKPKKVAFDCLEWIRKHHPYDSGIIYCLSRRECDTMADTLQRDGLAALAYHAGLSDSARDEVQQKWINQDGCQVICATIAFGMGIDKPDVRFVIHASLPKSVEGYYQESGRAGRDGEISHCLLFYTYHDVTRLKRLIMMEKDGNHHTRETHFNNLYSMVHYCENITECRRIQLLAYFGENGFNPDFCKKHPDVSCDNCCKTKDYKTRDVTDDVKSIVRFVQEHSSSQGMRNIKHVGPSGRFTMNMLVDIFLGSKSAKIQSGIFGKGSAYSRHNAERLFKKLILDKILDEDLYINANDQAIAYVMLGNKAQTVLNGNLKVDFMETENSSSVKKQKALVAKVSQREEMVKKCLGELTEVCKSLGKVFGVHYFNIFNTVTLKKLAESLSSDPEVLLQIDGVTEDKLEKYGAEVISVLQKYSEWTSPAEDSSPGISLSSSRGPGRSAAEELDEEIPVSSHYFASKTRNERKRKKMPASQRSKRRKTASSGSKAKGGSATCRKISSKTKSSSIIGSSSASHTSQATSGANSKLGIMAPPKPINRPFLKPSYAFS

Regarding `O=C(OCCN1CCCCC1)c1c[nH]c2ccccc12`, the Potency entry in [1], in assay [2], in [4], in assay [6], in assay [7] and in [8] was “inactive” each time. The Potency result in [9], in [10], in assay [11], in assay [17], in assay [18] and in [19] was “inactive” throughout. The Potency in assay [3] is 8.91 µM (active). The molecule was called inactive in assay [5], in assay [12], in assay [13], in [15] and in assay [16]. Also, the activation in [14] was 1.38%.
